In the supplement of paper PMC8728848:
This is one part of a sample in which the strongest signals are shown more often than they occur.

B1: RSVL (Crotalus atrox), P21963 (protein)
chain: NNCPLDWLPMNGLCYKIFNQLKTWEDAEMFCRKYKPGCHLASFHRYGESLEIAEYISDYHKGQENVWIGLRDKKKDFSWEWTDRSCTDYLTWDKNQPDHYQNKEFCVELVSLTGYRLWNDQVCESKDAFLCQCKF
B2: TES70 (Toxocara canis), Q9XYV5 (protein)
chain: MISVVLVAIALQISGSYAGACNSINDCGLFETCVNNMCVPDNMGCPMPCQAGQVCVPPNCVAAPAPQPVTTTTAAATTTTSARGRCNANAQCGAFEVCVNGMCQPNNAGCNPPCAANQVCVAPNCVPAPIPPPAQSTTTAPATTRAPPSCPPSWSPFSGHCYYVAVGSFLFNQASDWCTQTNSRPVWFDQSNVGTFGAELYFINVLAASRGVQTYWLGLNRQFGQWVWTNGSPLIFSNWRGSEPDGCCGGNVTCALVNYANPFGQWDDAGCGNIWRNPQGFICKKPLA

How the values were obtained:
Test in all cases: glycan array binding signal (z-score within array); higher = stronger binding
Details in all cases: glycan notation: IUPAC condensed, linker removed
[1] = molecular target: Fuc(a1-2)GlcNAc
How it was run: (§1)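 Arrays were curated from the Consortium for Functional Glycomics database, 3228 in total, and kept only where the protein sequence was available. Binding is expressed as a within-array Z-score. This score was averaged across arrays of the same protein sequence at different concentrations or buffers and across linkers, and negative values can be read as non-binding.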

[2] = molecular target: Fuc(a1-2)[GalNAc(a1-3)]Gal(b1-4)Glc
How it was run: as §1

[3] = molecular target: Gal(a1-3)[Gal(a1-4)]Gal(b1-4)GlcNAc
How it was run: as §1

[4] = molecular target: Gal(b1-3)[Neu5Ac(b2-6)]GalNAc
How it was run: as §1

[5] = molecular target: Gal(b1-4)GlcNAc
How it was run: as §1

[6] = molecular target: Gal(b1-4)GlcNAc(b1-2)Man(a1-3)[Gal(b1-4)GlcNAc(b1-2)Man(a1-6)]Man(b1-4)GlcNAc(b1-4)GlcNAc
How it was run: as §1

[7] = molecular target: Gal(b1-4)GlcNAc(b1-3)Gal(b1-4)GlcNAc(b1-3)Gal(b1-4)GlcNAc
How it was run: as §1

[8] = molecular target: Gal(b1-4)GlcNAc(b1-3)GalNAc
How it was run: as §1

[9] = molecular target: Gal(b1-4)GlcNAc(b1-3)[Gal(b1-4)GlcNAc(b1-6)]GalNAc
How it was run: as §1

[10] = molecular target: Gal(b1-4)GlcNAc(b1-6)[Gal(b1-3)]GalNAc
How it was run: as §1

[11] = molecular target: GalNAc(a1-3)GalNAc
How it was run: as §1

[12] = molecular target: GalNAc(b1-3)Gal(a1-4)Gal(b1-4)GlcNAc
How it was run: as §1

[13] = molecular target: Glc(b1-6)Glc
How it was run: as §1

[14] = molecular target: GlcNAc(b1-3)Gal(b1-4)GlcNAc
How it was run: as §1

[15] = molecular target: GlcNAc(b1-4)GlcNAc(b1-4)GlcNAc(b1-4)GlcNAc(b1-4)GlcNAc(b1-4)GlcNAc
How it was run: as §1

[16] = molecular target: GlcNAc(b1-6)GalNAc
How it was run: as §1

[17] = molecular target: Man(a1-2)Man(a1-2)Man(a1-3)Man
How it was run: as §1

[18] = molecular target: Neu5Ac(a2-3)Gal(b1-4)GlcNAc(b1-3)Gal(b1-4)GlcNAc
How it was run: as §1

[19] = molecular target: Neu5Ac(a2-3)Gal(b1-4)[Fuc(a1-3)]GlcNAc6S
How it was run: as §1

[20] = molecular target: Neu5Ac(a2-3)GalNAc
How it was run: as §1

[21] = molecular target: Neu5Ac(a2-3)GalNAc(b1-4)GlcNAc
How it was run: as §1

[22] = molecular target: Neu5Ac(a2-8)Neu5Ac(a2-8)Neu5Ac(a2-3)[GalNAc(b1-4)]Gal(b1-4)Glc
How it was run: as §1

[23] = molecular target: Neu5Gc(a2-3)Gal(b1-4)Glc
How it was run: as §1

[24] = molecular target: Neu5Gc(a2-6)GalNAc
How it was run: as §1

[25] = molecular target: Fuc(a1-2)[Gal(a1-3)]Gal
How it was run: as §1

[26] = molecular target: Fuc(a1-3)GlcNAc
How it was run: as §1

[27] = molecular target: Gal(b1-3)[Neu5Ac(a2-6)]GalNAc
How it was run: as §1

[28] = molecular target: Gal(b1-4)GlcNAc(b1-6)GalNAc
How it was run: as §1

[29] = molecular target: Glc(b1-4)Glc
How it was run: as §1

[30] = molecular target: GlcNAc(b1-4)[GlcNAc(b1-6)]GalNAc
How it was run: as §1

[31] = molecular target: Man(a1-2)Man(a1-6)[Man(a1-3)]Man(a1-6)[Man(a1-2)Man(a1-2)Man(a1-3)]Man(b1-4)GlcNAc(b1-4)GlcNAc
How it was run: as §1

[32] = molecular target: Neu5Ac(a2-3)Gal(b1-3)GalNAc
How it was run: as §1

[33] = molecular target: Neu5Ac(a2-3)Gal(b1-3)[Neu5Ac(a2-6)]GalNAc
How it was run: as §1

[34] = molecular target: Neu5Ac(a2-6)Gal(b1-4)GlcNAc
How it was run: as §1

[35] = molecular target: Neu5Ac(a2-8)Neu5Ac(a2-3)Gal(b1-4)Glc
How it was run: as §1

[36] = molecular target: Neu5Ac9Ac(a2-6)Gal(b1-4)GlcNAc
How it was run: as §1

| Binder | glycan array binding signal (z-score) [1] | glycan array binding signal (z-score) [2] | glycan array binding signal (z-score) [3] | glycan array binding signal (z-score) [4] | glycan array binding signal (z-score) [5] | glycan array binding signal (z-score) [6] | glycan array binding signal (z-score) [7] | glycan array binding signal (z-score) [8] | glycan array binding signal (z-score) [9] | glycan array binding signal (z-score) [10] | glycan array binding signal (z-score) [11] | glycan array binding signal (z-score) [12] | glycan array binding signal (z-score) [13] | glycan array binding signal (z-score) [14] | glycan array binding signal (z-score) [15] | glycan array binding signal (z-score) [16] | glycan array binding signal (z-score) [17] | glycan array binding signal (z-score) [18] | glycan array binding signal (z-score) [19] | glycan array binding signal (z-score) [20] | glycan array binding signal (z-score) [21] | glycan array binding signal (z-score) [22] | glycan array binding signal (z-score) [23] | glycan array binding signal (z-score) [24] | glycan array binding signal (z-score) [25] | glycan array binding signal (z-score) [26] | glycan array binding signal (z-score) [27] | glycan array binding signal (z-score) [28] | glycan array binding signal (z-score) [29] | glycan array binding signal (z-score) [30] | glycan array binding signal (z-score) [31] | glycan array binding signal (z-score) [32] | glycan array binding signal (z-score) [33] | glycan array binding signal (z-score) [34] | glycan array binding signal (z-score) [35] | glycan array binding signal (z-score) [36] |
| --- | --- | --- | --- | --- | --- | --- | --- | --- | --- | --- | --- | --- | --- | --- | --- | --- | --- | --- | --- | --- | --- | --- | --- | --- | --- | --- | --- | --- | --- | --- | --- | --- | --- | --- | --- | --- |
| B1 | -0.364 | 1.84 | 5.83 | 0.952 | 0.686 | 1.49 | -0.23 | -0.171 | 5.41 | 5.05 | 4.76 | 0.559 | -0.364 | -0.369 | -0.369 | 1.02 | -0.367 | -0.365 | -0.345 | -0.367 | -0.342 | -0.362 | -0.365 | -0.366 | – | – | – | – | – | – | – | – | – | – | – | – |
| B2 | – | – | – | – | – | – | – | – | – | – | – | – | – | – | – | – | – | – | – | – | – | – | – | – | -0.052 | -0.169 | 0.002 | 0.229 | -0.156 | 0.013 | -0.137 | 0.672 | -0.065 | 6.41 | -0.14 | -0.172 |
